“And” between values parts separate entries of the source, which are not always exact repeats. Equal values may be shown once. Results filed as inconclusive are left out. More than one record can exist for a structure, and the calls need not agree. The source made the active and inactive calls. Calls come from the whole dose curve.
% is set by controls: 0 for no effect and ±100 for the full control effect; potency is the fitted concentration of half-maximal effect.

This test in a line: qHTS assay to identify small molecule agonists of H2AX - cell viability counter screen (AID 1224847). For activity change, negative = cytotoxicity: top concentration of the series differs between compounds. Note: nearly all actives have a fitted effect of over 30% in size. As to conditions: CHO-K1 viability, CellTiter-Glo luminescence, 3 h; series mostly up to 154 µM; activity change, negative = cytotoxicity: at the top concentration. An excerpt: National Center for Advancing Translational Sciences [NCATS]
NIH Chemical Genomics Center [NCGC]
U.S. Environmental Protection Agency [EPA]
National Institutes of Environmental Health Sciences [NIEHS]
National Toxicology Program [NTP]
U.S. Food and Drug Administration [FDA]
HTRF phospho-H2AX (Ser139) assay (Cisbio Bioassays, US) enables the quantitative detection of the histone variant H2AX when phosphorylated on serine 139. When double-stranded DNA breaks, either by ionizing radiation or endogenous physiological processes, H2AX becomes phosphorylated at Ser139. This phospho-Ser139 serves as a sensitive biomarker for the detection of such breaks, localizing the site of DNA repair. So, HTRF phospho-H2AX Ser139 is a pertinent assay to study genome stability, the cell cycle, DNA repair, and it serves as a biomarker for cancer, and to understand aging. Wild type CHO-K1 cells were used to identify the inducers of Phospho-H2AX Ser 139 from the Tox21 compound collections. Also cytotoxicity of the Tox21 10K compound library against the CHO-K1 cell line was tested by measuring the cell viability using CellTiter-Glo assay (Promega, Madison, WI).
Tox21 Assay Protocol Summary:
The CHO-K1 cells suspended in culture medium containing 10% FBS were dispensed at 1000 cells/ 3 ul/well in 1536-well white wall/solid bottom plates (Greiner Bio-One North America, NC) using a Multidrop Combi (Thermo Fisher Scientific Inc., Waltham, MA). After the assay plates were incubated at 37C overnight, 23 nl of compounds at 15 concentrations (from 5-48 columns) or positive control (from 1 to 4 columns) were transferred to the assay plates using a Pintool station (Wako, San Diego, CA) into each well resulting in a final DMSO concentration of 0.76%. After 3hr incubation at 37C, 3 uL/well CellTiter-Glo luminescent cell viability reagent (Promega Corporation, Madison, WI) was added using a Flying Reagent Dispenser (FRD) (Aurora Discovery, CA). After incubation at room temperature for 30 min, the luminescence intensity was read using a ViewLux plate reader (PerkinElmer, Waltham, MA).
For the compound `CC1=C(C=O)C(C)(C)CC=C1`, the “activity change, negative = cytotoxicity” value is 2.36% (inactive).

In the case of `CCc1ccc(C(c2ccc(CC)cc2)C(Cl)Cl)cc1`, the Potency is 115 µM (active).

With `CC(=O)C1=C(C)[C@@H]2C[C@@]3(C1)[C@H](C)CC[C@H]3C2(C)C`, the Potency result was “inactive”.

On to `C=C(C)C1CC=C(C)C(OC(C)=O)C1` (stereo not given), for which the Potency result is “inactive”.

For `O=C(O)c1cccc(C(=O)O)c1`, the Potency result is “inactive”.

With `Oc1c(Cl)cc(Cl)c(Cl)c1Cc1c(O)c(Cl)cc(Cl)c1Cl`, the Potency was 25.2 µM (active) and 40.1 µM (active).

For the compound `CO[Si](OC)(OC)c1ccccc1`, the “activity change, negative = cytotoxicity” value is 2.08% (inactive).

Take `Cc1ccnc2c1NC(=O)c1cccnc1N2C1CC1`: the Potency result is “inactive”.

In the case of `CC(=O)Nc1ccc(C(=O)CCl)cc1`, the “activity change, negative = cytotoxicity” value is 0.334% (inactive).

For the compound `CCCCC(CC)COC(=O)CC(C(=O)OCC(CC)CCCC)S(=O)(=O)O` (stereo not given), the Potency is 86.4 µM (active) and 80 µM (active).

Regarding `CCN1CCCC1CNC(=O)c1cc(S(=O)(=O)CC)c(N)cc1OC` (stereo not given), the “activity change, negative = cytotoxicity” value is 1.06% [at 70.9 µM] (inactive).

In the case of `COC(c1ccccc1)(c1ccccc1)[C@H](Oc1nc(C)cc(C)n1)C(=O)O`, the “activity change, negative = cytotoxicity” value was -1.79% [at 70.9 µM] (inactive).

Regarding `CCOc1ccccc1C(N)=O`, the Potency entry is “inactive”.

In the case of `CC[C@H]1CN2CCc3cc(OC)c(OC)cc3[C@@H]2C[C@@H]1C[C@H]1NCCc2cc(OC)c(OC)cc21`, the Potency entry was “inactive”.

Regarding `OCCOCCN1CCN(C(c2ccccc2)c2ccc(Cl)cc2)CC1` (stereo not given), the Potency is 125 µM (active) and inactive.

With `CCCCCCCCCCCC[N+](C)(C)C`, the Potency is 113 µM (active) and inactive.

Take `O=C(O)CP(=O)(O)O`: the “activity change, negative = cytotoxicity” value was 4.17% [at 70.9 µM] (inactive).

On to `CC(C)(C)c1cc(C(C)(C)C)c(O)c(C(C)(C)C)c1`, for which the Potency is 101 µM (active).

In the case of `O=C(OCc1ccccc1)c1ccc(O)cc1`, the “activity change, negative = cytotoxicity” value was 1.55% [at 70.9 µM] (inactive).

On to `BrC1CCC(Br)C(Br)CCC(Br)C(Br)CCC1Br` (stereo not given), for which the Potency is 79.7 µM (active) and 95.6 µM (active).

Take `Cc1cccc(O)c1C`: the Potency result is “inactive”.

On to `COc1ccc(CCN(C)CCCC(C#N)(c2ccc(OC)c(OC)c2)C(C)C)cc1OC` (stereo not given), for which the Potency entry is “inactive”.

Consider `O=C1NCC2(CCN(CCc3ccccc3)CC2)O1`, for which the “activity change, negative = cytotoxicity” value was -1.01% [at 70.9 µM] (inactive).

`Cc1ccc(-c2cc(C(F)(F)F)nn2-c2ccc(S(N)(=O)=O)cc2)cc1`: the Potency is 100 µM (active) and 113 µM (active).

Regarding `O=C1Nc2ccccc2C1(c1ccc(O)cc1)c1ccc(O)cc1`, the Potency result was “inactive”.

On to `COC(=O)c1cccc(C(=O)OC)c1`, for which the Potency entry was “inactive”.

Take `O=C(Cl)c1cccc(C(=O)Cl)c1`: the Potency entry was “inactive”.

Regarding `CC(C)(C)c1ccc(O)c(C(C)(C)C)c1`, the Potency is 89.4 µM (active).

Take `CN1C(=O)c2ccc([N+](=O)[O-])cc2C1=O`: the “activity change, negative = cytotoxicity” value is 0.235% (inactive).

For the compound `CCCCCC(=O)O[C@]1(C(C)=O)CC[C@H]2[C@@H]3CCC4=CC(=O)CC[C@]4(C)[C@H]3CC[C@@]21C`, the Potency was 31.6 µM (active).

Regarding `CCCCC/C=C/CC1CC(=O)OC1=O` (stereo not given), the “activity change, negative = cytotoxicity” value is 7.38% (inactive).

For the compound `CCC(C)(C)C(=O)O[C@H]1C[C@@H](C)C=C2C=C[C@H](C)[C@H](CC[C@@H]3C[C@@H](O)CC(=O)O3)[C@H]21`, the Potency entry was “inactive”.

Regarding `CCCCOCCOC(=O)c1ccccc1C(=O)OCCOCCCC`, the “activity change, negative = cytotoxicity” value is -1.72% (inactive).

For `CC(C)C(=O)c1c(C(C)C)nn2ccccc12`, the “activity change, negative = cytotoxicity” value is 9.42% [at 70.9 µM] (inactive).

`N[C@@H]1CONC1=O`: the “activity change, negative = cytotoxicity” value was 0.936% [at 70.9 µM] (inactive).

`CCOC(=O)C(C)C(C)=O` (stereo not given): the “activity change, negative = cytotoxicity” value is 1% (inactive).

In the case of `O=C(O)Cn1cnnn1`, the “activity change, negative = cytotoxicity” value was 1.68% [at 70.9 µM] (inactive).

Turning to `CC(=O)OCCOCCOCCOC(C)=O`, the Potency result is “inactive”.

For `C#CC(C)(CC)OC(=O)c1ccccc1C(=O)O` (stereo not given), the “activity change, negative = cytotoxicity” value was 3.8% [at 70.9 µM] (inactive).

For the compound `COC(=O)/C=C/c1ccccc1`, the Potency result was “inactive”.

The values above are taken from PubChem BioAssay (Tox21).
